The text below walks through data of PubChem BioAssay (NCATS).

Assay [1] in a line: Quantitative High-Throughput drug screen in 47 multiple myeloma cell lines against the NCATS MIPE library collection: VP6_DJ cell viability assay (AID 1919867). Note: nearly all actives have a fitted effect of over 40% in size. Particulars: ATP luminescence, 48 h; series mostly up to 45.8 µM. The method, boiled down:
(§1)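 Myeloma cells (500/well) treated with MIPE 4.0 compounds for 48 h at 37 °C, 5% CO2. Viability read as ATP via CellTiter-Glo luminescence after 5 min at RT; DMSO-only wells = 100%, media-only = 0% viability.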

The nature of assay [2]: Quantitative High-Throughput drug screen in 47 multiple myeloma cell lines against the NCATS MIPE library collection: PE2_PLB cell viability assay (AID 1919869). Note: nearly all actives have a fitted effect of over 35% in size. The settings on record: PE2_PLB myeloma cells viability, ATP luminescence, 48 h; series mostly up to 45.8 µM. The method, boiled down:
as §1

A short description of assay [3]: Quantitative High-Throughput drug screen in 47 multiple myeloma cell lines against the NCATS MIPE library collection: PCM6_Riken cell viability assay (AID 1919870). Note: nearly all actives have a fitted effect of over 30% in size. The settings on record: CellTiter-Glo ATP, 48 h; series mostly up to 45.8 µM. The procedure, abridged:
as §1

The nature of assay [4]: Quantitative High-Throughput drug screen in 47 multiple myeloma cell lines against the NCATS MIPE library collection: RPMI8226_ATCC cell viability assay (AID 1919871). Note: nearly all actives have a fitted effect of over 30% in size. Particulars: RPMI8226 myeloma viability, CellTiter-Glo ATP luminescence, 48 h; series mostly up to 45.8 µM. The procedure, abridged: as §1
Background: Cellular ATP, detected with luciferase, serves as a proxy for viable cell number.

A short description of assay [5]: Quantitative High-Throughput drug screen in 47 multiple myeloma cell lines against the NCATS MIPE library collection: KMS11_JCRBsus cell viability assay (AID 1919873). Note: nearly all actives have a fitted effect of over 50% in size. Particulars: KMS11 myeloma viability, CellTiter-Glo ATP luminescence, 48 h; series mostly up to 45.8 µM. The procedure, abridged:
as §1

Assay [6] is described as follows: Quantitative High-Throughput drug screen in 47 multiple myeloma cell lines against the NCATS MIPE library collection: OPM2_DSMZ cell viability assay (AID 1919872). Note: nearly all actives have a fitted effect of over 30% in size. The settings on record: OPM2 myeloma viability, CellTiter-Glo ATP luminescence, 48 h; series mostly up to 45.8 µM. The method, boiled down: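 qHTS of the MIPE 4.0 collection: 500 myeloma cells/well, 48 h drug exposure at 37C in 5% CO2, then CellTiter-Glo for 5 min at room temperature before luminescence reading.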

The nature of assay [7]: Quantitative High-Throughput drug screen in 47 multiple myeloma cell lines against the NCATS MIPE library collection: KMS28BM_JCRB cell viability assay (AID 1919874). Note: nearly all actives have a fitted effect of over 35% in size. Particulars: CellTiter-Glo ATP, 48 h; series mostly up to 45.8 µM. The procedure, abridged: as §1

Records with an inconclusive call do not appear. Calls of active or inactive are those of the source. Calls come from the whole dose curve; as a rule, active = well fitted cell-killing curve with a large enough effect; inconclusive = small, poorly fitted or top-dose-only effect, or effect the other way; inactive = no such curve, though single readings can be large or run the other way.
Potency is the fitted concentration of half-maximal effect.

Regarding `CCOC(=O)[C@H](CCc1ccccc1)N[C@@H](C)C(=O)N1CCCC1C(=O)O` (stereo partly specified), the Potency is 20.9 µM (active) in assay [1] and 26.4 µM (active) in assay [3]. In addition, the Potency result in assay [2], in assay [4] and in assay [5] was “inactive” each time.
For `CC(C)C[C@@H](N)[C@H](O)C(=O)N[C@H](C(=O)N[C@H](C(=O)N[C@@H](CC(=O)O)C(=O)O)C(C)C)C(C)C`, the results for the Potency in assay [1] and in assay [2] were 5.26 µM (active) and 18.7 µM (active), respectively. In addition, the Potency entry in assay [4], in assay [6] and in assay [5] was “inactive” each time.
Turning to `Cc1cccc2c1CC[C@H](CN1CCC(c3c(Cl)cccc3Cl)CC1)C[C@@H]2O`, the Potency in assay [1] was 14.8 µM (active); in assay [2], 20.9 µM (active); in assay [3] it was 18.7 µM (active); in assay [4], 16.6 µM (active); in assay [5], 14.8 µM (active); in assay [7], 14.8 µM (active).
On to `CN(C)CCOc1ccc(-c2nc(-c3ccc4c(c3)CCC4=NO)c(-c3ccncc3)[nH]2)cc1`, for which the Potency in assay [1] was 18.7 µM (active); in assay [2], 16.6 µM (active); in assay [3], 10.5 µM (active); in assay [4], 20.9 µM (active); in assay [6], 16.6 µM (active); in assay [5], 11.8 µM (active). In addition, the Potency in assay [7] is 9.35 µM (active).
For `COc1ccc2nc3cc(Cl)ccc3c(Nc3cc(CN4CCCC4)c(O)c(CN4CCCC4)c3)c2n1`, the Potency in assay [1] was 9.35 µM (active); in assay [2], 18.7 µM (active); in assay [3], 16.6 µM (active); in assay [4], 18.7 µM (active); in assay [5], 16.6 µM (active); in assay [7], 23.5 µM (active).
In the case of `N#CC(c1ccnc(NCCc2cccnc2)n1)c1nc2ccccc2s1` (stereo unspecified), the Potency was 10.5 µM (active) in assay [1]; 5.26 µM (active) in assay [2]; 5.9 µM (active) in assay [3]; 26.4 µM (active) in assay [6]; 11.8 µM (active) in assay [5].
On to `CN(C)c1ccc(-c2nc3ncc(Cl)c(N4CCN(CC(=O)Nc5nccs5)CC4)c3[nH]2)cc1`, for which the Potency entry in assay [1] and in assay [3] was “inactive” each time. In addition, the Potency in assay [2] was 1.32 µM (active); in assay [4], 4.18 µM (active); in assay [5] it was 0.833 µM (active); in assay [7], 2.35 µM (active).
As to `NC(=O)c1ccc(N(C(N)=O)c2c(F)cccc2F)nc1-c1ccc(F)cc1F`, the Potency in assay [1] and in assay [2] was 16.6 µM (active) in each case. Also, the Potency entry in assay [4], in assay [6] and in assay [5] was “inactive” in each case.
As to `CN[C@@H]1[C@@H](O)[C@@H](O[C@@H]2[C@@H](O)[C@H](O[C@H]3O[C@H](CN)[C@@H](O)[C@H](O)[C@@H]3O)[C@@H](N)C[C@@H]2NC(=O)[C@@H](O)CN)OC[C@]1(C)O`, the Potency entry in assay [1], in assay [2], in assay [4] and in assay [6] was “inactive” in each case. Besides, the Potency in assay [5] was 7.43 µM (active).
Turning to `O=C(C=Cc1ccc(O)cc1)c1ccc(O)cc1O`, the Potency is 18.7 µM (active) in assay [1], 20.9 µM (active) in assay [2], 16.6 µM (active) in assay [3] and 10.5 µM (active) in assay [5].
In the case of `COc1cc2c(cc1Cc1cccc(Cl)c1F)c(=O)c(C(=O)O)cn2[C@H](CO)C(C)C`, the Potency in assay [1] is 10.5 µM (active); in assay [2] it was 23.5 µM (active); in assay [3] it was 16.6 µM (active); in assay [4], 14.8 µM (active); in assay [5], 2.96 µM (active).
On to `C=CCc1cccc(C=NNC(=O)CN2CCN(Cc3ccccc3)CC2)c1O`, for which the Potency is 7.43 µM (active) in assay [1]; 20.9 µM (active) in assay [2]; 26.4 µM (active) in assay [3]; 16.6 µM (active) in assay [6]; 8.33 µM (active) in assay [5]; 7.43 µM (active) in assay [7].
For `CCC(C)SSc1ncc[nH]1` (stereo unspecified), the Potency in assay [1] is 13.2 µM (active); in assay [2], 3.72 µM (active); in assay [3], 7.43 µM (active); in assay [4], 23.5 µM (active); in assay [6], 5.9 µM (active); in assay [7], 9.35 µM (active).
With `O=C(Nc1ccccc1)Nc1ccc(-c2ccc(C(=O)[C@H]3CCC[C@H]3C(=O)O)cc2)cc1`, the Potency entry in assay [1], in assay [2], in assay [4], in assay [6], in assay [5] and in assay [7] was “inactive” in each case.
Turning to `C=C1[C@H](n2cnc3c(=O)[nH]c(N)nc32)C[C@H](O)[C@H]1CO`, in assay [1], the Potency was 4.69 µM (active). Moreover, the Potency entry in assay [2], in assay [4] and in assay [6] was “inactive” in each case.
As for `CCc1cc(-c2n[nH]c(C)c2-c2ccc3c(c2)OCCO3)c(O)cc1O`, the Potency in assay [1] was 4.18 µM (active); in assay [2], 8.33 µM (active); in assay [3] it was 8.33 µM (active); in assay [4], 6.62 µM (active); in assay [6] it was 7.43 µM (active); in assay [5], 1.87 µM (active). Moreover, the Potency in assay [7] was 11.8 µM (active).
On to `CC(C)C[C@H](NC(=O)c1cc2ccccc2s1)C(=O)N1CCN(C(=O)[C@H](CO)NS(=O)(=O)c2ccc(Cl)cc2Cl)CC1`, for which the Potency is 18.7 µM (active) in assay [1]; 23.5 µM (active) in assay [2]; 23.5 µM (active) in assay [3]; 20.9 µM (active) in assay [5]; 20.9 µM (active) in assay [7].
On to `O=c1[nH]nc(OCCCc2ccc(Cl)cc2)c(NCc2cccnc2)c1Br`, for which the Potency in assay [1] was 9.35 µM (active); in assay [2], 9.35 µM (active); in assay [4], 20.9 µM (active); in assay [6], 23.5 µM (active); in assay [5], 5.26 µM (active); in assay [7], 20.9 µM (active).
As to `COc1cc2nc(-c3cc(F)ccc3O)nc(N[C@@H]3CNC[C@@H]3C(C)(C)O)c2cc1OC`, the Potency was 5.26 µM (active) in assay [1]; 7.43 µM (active) in assay [2]; 2.96 µM (active) in assay [3]; 23.5 µM (active) in assay [4]; 16.6 µM (active) in assay [6]; 5.26 µM (active) in assay [5]. For the same molecule, in assay [7], the Potency was 4.18 µM (active).
